# Assay results published in PubChem BioAssay (NCATS).
# Values joined by “and” are separate entries in the source; they are usually repeats but may differ in a detail not shown here. Equal entries are not always repeated. Inconclusive results are not listed. Active and inactive are the calls of the source. Calls follow the shape of the dose curve; as a rule, active = well fitted activation curve with a large enough effect; inconclusive = small, poorly fitted or top-dose-only effect; inactive = flat fitted curve, though single readings scatter.
# Assay: qHTS assay for environmental chemicals that activate the Aryl hydrocarbon Receptor (AhR) signaling pathway (AID 651777); also: nearly all actives have a fitted effect of over 15% in size; as to activation: % of control where 0% means no effect
# Conditions: 1A2-DRE human hepatoma cells, luciferase, 24 h; activation: active compounds read high
# Excerpt: National Center for Advancing Translational Sciences [NCATS]
# NIH Chemical Genomics Center [NCGC]
# U.S. Environmental Protection Agency [EPA]
# National Institutes of Environmental Health Sciences [NIEHS]
# National Toxicology Program [NTP]
# The Aryl hydrocarbon Receptor (AhR) plays a critical role in the development of cancer or neoplasm and its formation is most likely due to genetic mutations and the influence of environment. Exposure to environmental pollutants such as polycyclic aromatic hydrocarbons (PAH), their halogenated derivatives and heterocyclic amines causes the induction of phase I and II enzymes. The transcriptional activation of CYP1A2 is directly regulated by AhR.
# A cell based assay (1A2-DRE cells, developed by Puracyp, Inc., CA) was used to assess the activation of AhR. Human hepatoma cells were stably transfected with the dioxin response element (DRE) and CYP1A2 promoter fused to a luciferase gene. Increased luciferase activity can be used to identify the compounds that cause the induction of CYP1A2 and AhR activation.
# 1,200 cells in 5 uL/well were dispensed into white wall/solid bottom 1536-well plates using a Multidrop Combi (Thermo Scientific) dispenser. Following transfer of 23 nL compound or DMSO vehicle by a pin tool, the plates were incubated 24 hr at 37 C and 5% CO2. 5 ul One-Glo (Promega) was then added to each well and following 30 min incubation at room temperature, luciferase activity was quantified on a ViewLux CCD-based plate reader.
# Potency is read from the fitted curve at half-maximal effect.
SMILES,activation,Potency
CC(C)=C1CCC(C)CC1=O (stereo not given),-0.665% (inactive),
CCCC=O,-0.933% (inactive),
O=Cc1ccccc1Cl,-0.0176% (inactive),
NC(=S)NNC(N)=S,0.955% (inactive) and 1.28% (inactive),
CC(=O)c1ccccc1[N+](=O)[O-],-0.15% (inactive),
CC=O,1.11% (inactive),
CC(=O)OCc1ccco1,1.48% (inactive),
C1CCOC1,0.0348% (inactive),
CCN(C(=O)N(CC)c1ccccc1)c1ccccc1,-1.64% (inactive),
CCCCN(CCO)CCCC,-0.692% (inactive),
O=C(O)c1ccc(Cl)c(Cl)c1,1.84% (inactive),
CCCCC(CC)COCC1CO1 (stereo not given),-1.2% (inactive),
CCOc1cccc(N)c1,1.67% (inactive),
O=Cc1cccc(Br)c1,0.191% (inactive),
Clc1cc(Cl)cc(Cl)c1,2.15% (inactive),
CCC(C)(C)C(=O)O,0.179% (inactive),
CCOCCO,-0.327% (inactive),
C/C=C(/C)C#N,1.73% (inactive),
CNC(=O)c1ccccc1,-0.192% (inactive),
Nc1nc(CC(=O)O)cs1,-0.467% (inactive),

SMILES,activation,Potency
CC#N,0.208% (inactive),
Nc1nc(-c2ccccc2)cs1,,35.5 µM (active)
CCC=O,-0.0092% (inactive),
CSc1ccc(C=O)cc1,0.018% (inactive),
FC(F)(F)c1cccc(Cl)c1,-0.497% (inactive),
CC(C)N(C)C,-0.41% (inactive),
Cc1ccc(Cl)cc1N,-0.729% (inactive),
CC(C)(C)OCC1CO1 (stereo not given),2.26% (inactive),
FC(F)(F)c1ccccc1Cl,-0.14% (inactive),
Cc1ccccc1C(=O)O,0.336% (inactive),
CC1(N)CCC(C(C)(C)N)CC1 (stereo not given),-0.642% (inactive),
CCNc1ccccc1,0.398% (inactive),
Cc1c(N)cccc1[N+](=O)[O-],-0.541% (inactive),
C=Cc1ccccn1,0.147% (inactive),
Nc1cccc([N+](=O)[O-])c1,0.683% (inactive),
Cc1cc(C2(c3cc(C)c(O)cc3C)OS(=O)(=O)c3ccccc32)c(C)cc1O,0.42% (inactive),
C1CCCC1,0.0008% (inactive),
Cc1ccc([N+](=O)[O-])c(N)c1,0.147% (inactive),
Cc1cc(C)cc([N+](=O)[O-])c1,0.689% (inactive),
CCCCCCCCC/C=C/CC1CC(=O)OC1=O (stereo not given),0.696% (inactive),
